Like-named read-outs stand apart in the source and are kept apart here.
What was measured:
Parameters in all cases: species or system human, MV4-11 + K-562 + COLO205 + SK-N-BE2 + OVCAR-8
BRAF = conditions: read-out: apparent Kd, n = 1
LIMK2 = conditions: read-out: apparent Kd, n = 1
ADCK1 = conditions: read-out: apparent Kd, n = 1
CDK1 = conditions: read-out: apparent Kd, n = 1
CDK2 = conditions: read-out: apparent Kd, n = 1
CDK5 = conditions: read-out: apparent Kd, n = 1
PTK2B = conditions: read-out: apparent Kd, n = 1
PTK2 = conditions: read-out: apparent Kd, n = 1
STK3 = conditions: read-out: apparent Kd, n = 1
MAPK10 = conditions: read-out: apparent Kd; compound concentrations:100 nM and 1000 nM (sheet 'Samples'); n = 1
TESK1 = conditions: read-out: apparent Kd, compound concentrations: 100 nM and 1000 nM (sheet 'Samples'), n = 1
COX5A = conditions: read-out: apparent Kd, n = 1
DCTPP1 = conditions: read-out: apparent Kd; compound concentrations:100 nM and 1000 nM (sheet 'Samples'); n = 1
PYGL = conditions: read-out: apparent Kd, n = 1
TNIK = conditions: read-out: apparent Kd; compound concentrations: 100 nM and 1000 nM (sheet 'Samples'), CATDS: 4.94410528213204E-2; n = 1
PIK3CA = conditions: read-out: apparent Kd, n = 1
IRAK3 = conditions: read-out: apparent Kd; compound concentrations:100 nM and 1000 nM (sheet 'Samples'); n = 1
STK16 = conditions: read-out: apparent Kd; compound concentrations:100 nM and 1000 nM (sheet 'Samples'); n = 1
ADRBK1 = conditions: read-out: apparent Kd, n = 1
[1] = compound concentrations:100 nM and 1000 nM (sheet 'Samples')

Work on `CC(C)c1nc(-c2ccc(F)c(NS(=O)(=O)c3c(F)cccc3F)c2)c(-c2ccnc(Nc3ccc(N4CCOCC4)nc3)n2)s1` [GSK1804250A] yielded a potency estimated from few doses (BRAF; [1]) of 939 nM and a potency estimated from few doses (LIMK2; [1]) of 478 nM.

Compound `N#Cc1cccc(Nc2nccc(-c3cnn4ncccc34)n2)c1` [GW778894X] has a potency estimated from few doses (ADCK1; [1]) of 2050 nM, a potency estimated from few doses (CDK1; [1]) of 1240 nM and a potency estimated from few doses (CDK2; compound concentrations: 100 nM and 1000 nM (sheet 'Samples'), CATDS: 2.8219089282239498E-2) of 194 nM. The potency estimated from few doses (CDK5; [1]) was 669 nM.

`CN(C)Cc1ccc(-c2ccc3c(Nc4ccc(Oc5ccccn5)cc4)ccnc3c2)o1` [GW567148X] gave a potency estimated from few doses (PTK2B; compound concentrations: 100 nM and 1000 nM (sheet 'Samples'), CATDS: 2.12691468378991E-2) of 830 nM and a potency estimated from few doses (PTK2; compound concentrations: 100 nM and 1000 nM (sheet 'Samples'), CATDS: 2.1089063317390098E-2) of 850 nM.

Work on `Cn1cc(-c2cnc(N)c3c(-c4ccc5c(c4)CCN5C(=O)Cc4ccccc4)csc23)cn1` [GSK2593074A] yielded a potency estimated from few doses (STK3; [1]) of 1890 nM.

Work on `COc1cc2ncn(-c3cc(OCCCc4ccccc4)c(C(N)=O)s3)c2cc1OC` [GSK205189A] yielded a potency estimated from few doses (PTK2B; [1]) of 642 nM and a potency estimated from few doses (PTK2; [1]) of 678 nM.

`Cl.Cn1c(=O)c(Cc2ccc(F)cc2F)cc2cnc(NC3CCOCC3)nc21` [RO3308757-001] was tested, and the potency estimated from few doses (MAPK10) was 886 nM, the potency estimated from few doses (PTK2B; [1]) was 456 nM and the potency estimated from few doses (PTK2; [1]) was 474 nM.

For `CC(C)c1nc(-c2cccc(NS(=O)(=O)c3c(F)cccc3F)c2F)c(-c2ccnc(Nc3ccc(N4CCOCC4)nc3)n2)s1` [GSK2008607A], the potency estimated from few doses (BRAF; compound concentrations: 100 nM and 1000 nM (sheet 'Samples'), CATDS: 1.89965490605935E-2) was 1670 nM, the potency estimated from few doses (CDK1; compound concentrations: 100 nM and 1000 nM (sheet 'Samples'), CATDS: 1.7444638533949799E-2) was 2410 nM and the potency estimated from few doses (CDK2; compound concentrations: 100 nM and 1000 nM (sheet 'Samples'), CATDS: 2.0277618916634502E-2) was 1320 nM. It also gave a potency estimated from few doses (CDK5; compound concentrations: 100 nM and 1000 nM (sheet 'Samples'), CATDS: 2.5832908266049601E-2) of 668 nM, a potency estimated from few doses (LIMK2; compound concentrations: 100 nM and 1000 nM (sheet 'Samples'), CATDS: 2.06856155254838E-2) of 1240 nM and a potency estimated from few doses (TESK1; CATDS: 2.61955130991521E-2) of 646 nM.

With `O=S(=O)(c1ccc(-c2ccnc3[nH]ccc23)cc1)N1CCCC1` [GSK846226A] the potency estimated from few doses (COX5A; [1]) was 848 nM and the potency estimated from few doses (DCTPP1) was 2150 nM.

In the case of `CNc1nccc(-c2c(-c3ccc(F)cc3)ncn2C2CCN(C)CC2)n1` [SB-222903], the potency estimated from few doses (MAPK10) is reported as 976 nM.

`Nc1nc(N)c2nc(-c3ccccc3)[nH]c2n1` [SKF-12778] gave a potency estimated from few doses (ADCK1; [1]) of 1200 nM, a potency estimated from few doses (MAPK10) of 925 nM and a potency estimated from few doses (PYGL; [1]) of 1640 nM.

`Fc1cc(Cl)ccc1Nc1ccnc2cc(-c3ccc(CN4CCOCC4)o3)ccc12` [GW560109X] showed a potency estimated from few doses (TNIK) of 2050 nM.

With `Cc1cc(O)cc(C)c1/C=C/c1cncc(-c2nn[nH]n2)c1.Cl` [GW441806A] the potency estimated from few doses (PIK3CA; compound concentrations: 100 nM and 1000 nM (sheet 'Samples'), CATDS: 8.3670028423682499E-2) was 256 nM and the potency estimated from few doses (TESK1; CATDS: 4.6291633424982298E-2) was 1290 nM.

`CC(=O)N1CCN(c2ccc(Nc3nccc(-c4sc(C(C)C)nc4-c4cccc(NS(=O)(=O)c5cccc(Cl)c5)c4)n3)cn2)CC1` [GSK1660437A] showed a potency estimated from few doses (LIMK2; compound concentrations: 100 nM and 1000 nM (sheet 'Samples'), CATDS: 4.7315516345464E-2) of 946 nM.

With `Nc1ncc(-c2cn[nH]c2)c2scc(-c3ccc4c(c3)CCN4C(=O)Cc3ccccc3)c12` [GSK2593067A] the potency estimated from few doses (STK3; compound concentrations: 100 nM and 1000 nM (sheet 'Samples'), CATDS: 6.6601304210445203E-2) was 1190 nM.

With `COc1cc(F)c(F)c(F)c1C(=O)c1cnc(NC2CCN(S(C)(=O)=O)CC2)nc1N` [RO4600703-000] the potency estimated from few doses (CDK1; [1]) was 368 nM, the potency estimated from few doses (CDK2; [1]) was 90.2 nM and the potency estimated from few doses (CDK5; [1]) was 138 nM.

`Cc1[nH]nc2c1N=C(c1ccccc1Cl)c1cc([N+](=O)[O-])ccc1N2` [RO0274406-000] showed a potency estimated from few doses (COX5A; compound concentrations: 100 nM and 1000 nM (sheet 'Samples'), CATDS: 8.1877347137814999E-2) of 832 nM.

`NC(=O)c1cccnc1COc1cc(-c2ccc(N3CCOCC3)nc2)cc2ncccc12` [BI01125081] gave a potency estimated from few doses (DCTPP1) of 1970 nM, a potency estimated from few doses (IRAK3) of 577 nM and a potency estimated from few doses (STK16) of 1240 nM.

In the case of `COc1ccc(C2=C(c3cn(C)c4ccccc34)C(=O)NC2=O)cc1OC` [RO3206363-000], the potency estimated from few doses (PYGL; compound concentrations: 100 nM and 1000 nM (sheet 'Samples'), CATDS: 3.1878798319940699E-2) is reported as 1850 nM.

For `Clc1ccc(-c2nn3ncccc3c2-c2ccnc(Nc3ccccc3)n2)cc1` [GW829055X], the potency estimated from few doses (ADCK1; compound concentrations: 100 nM and 1000 nM (sheet 'Samples'), CATDS: 3.6697893678181097E-2) was 1430 nM, the potency estimated from few doses (ADRBK1; compound concentrations: 100 nM and 1000 nM (sheet 'Samples'), CATDS: 3.1852234097214598E-2) was 2080 nM and the potency estimated from few doses (PYGL; compound concentrations: 100 nM and 1000 nM (sheet 'Samples'), CATDS: 3.3581254695289102E-2) was 1800 nM. The potency estimated from few doses (STK3; compound concentrations: 100 nM and 1000 nM (sheet 'Samples'), CATDS: 3.09457854656708E-2) was 2270 nM.

For `COc1ccc(C2=C(Nc3cccc(O)c3)C(=O)NC2=O)cc1` [SB-390766], the potency estimated from few doses (PIK3CA; [1]) was 115 nM and the potency estimated from few doses (STK16) was 1590 nM.

`Nc1c(C(=O)c2ccccc2)cnn1-c1ccc(F)cc1` [RO1151246-000] showed a potency estimated from few doses (CDK1; [1]) of 1880 nM.

Work on `Fc1ccc(-c2ncn(C3CCNCC3)c2-c2ccnc(Oc3ccc4c(c3)OCO4)n2)cc1` [SB-250715] yielded a potency estimated from few doses (ADCK1; [1]) of 1850 nM, a potency estimated from few doses (ADRBK1; [1]) of 2150 nM and a potency estimated from few doses (PYGL; [1]) of 1990 nM.

With `COc1ccc(C2=NC(c3ccc(Cl)cc3F)C(C(=O)Nc3ccc4[nH]ncc4c3)=C(C)N2)cn1.O=C(O)C(F)(F)F` (stereo not drawn) [GSK534913A] the potency estimated from few doses (ADRBK1; [1]) was 895 nM.

Work on `Cc1ccc(-n2nc(C(C)(C)C)cc2NC(=O)Nc2ccc(OCCN3CCOCC3)cc2)cc1` [BIRB0876BS] yielded a potency estimated from few doses (COX5A; [1]) of 963 nM.

With `COc1ccc(-c2nn3ncccc3c2-c2ccnc(Nc3ccc4c(c3)OCCO4)n2)cc1` [GW827106X] the potency estimated from few doses (PIK3CA; compound concentrations: 100 nM and 1000 nM (sheet 'Samples'), CATDS: 0.187165726463497) was 172 nM.

Compound `COc1cc(N2CCN(C(C)C)CC2)ccc1Nc1nc(Nc2cccc(F)c2C(=O)O)c2cc[nH]c2n1` [GSK1819799A] has a potency estimated from few doses (PTK2B; compound concentrations: 100 nM and 1000 nM (sheet 'Samples'), CATDS: 7.8469335656757594E-2) of 466 nM and a potency estimated from few doses (PTK2; compound concentrations: 100 nM and 1000 nM (sheet 'Samples'), CATDS: 7.4046545419842305E-2) of 522 nM.

`COc1ccc(Nc2nccc(N3CCC(NC(=O)Nc4cccc(OC)c4)C3)n2)cc1` (stereo not drawn) [GSK1379742A] was tested, and the potency estimated from few doses (CDK1; compound concentrations: 100 nM and 1000 nM (sheet 'Samples'), CATDS: 0.12045824140997501) was 1770 nM.

`Cl.Oc1ccc2ncnc(Nc3ccc(OCc4ccccc4)cc3)c2c1` [GI262866A] was tested, and the potency estimated from few doses (STK16) was 1160 nM.

Compound `NS(=O)(=O)c1cccc(-c2ccc3nccc(-c4cccc(S(N)(=O)=O)c4)c3c2)c1` [GW867253X] has a potency estimated from few doses (ADRBK1; compound concentrations: 100 nM and 1000 nM (sheet 'Samples'), CATDS: 0.51630856929824398) of 1860 nM.
